Values without a mark were called inactive. Results filed as inconclusive are left out. Entries that show only a call come without a potency. Activity calls are given as the source filed them. Unless noted, calls come from the whole dose curve; as a rule, active = well fitted curve in the direction sought with a large enough effect in the repeat runs; inconclusive = weak or mixed curves; inactive = no such curve, though single readings can be large; an effect the other way counts as inactive or inconclusive.
Legend:
[1] = qHTS assay to identify small molecule antagonists of the glucocorticoid receptor (GR) signaling pathway - cell viability counter screen (AID 720693); note: nearly all actives have a fitted effect of over 55% in size
[2] = qHTS assay for identifying genotoxic compounds that show differential cytotoxicity against isogenic chicken DT40 cell lines with known DNA damage response pathways - wild type cell line (AID 743012); note: nearly all actives have a fitted effect of over 60% in size
Method in brief: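 Cytotoxicity in repair-proficient parental chicken DT40 cells serves as the comparator for Rad54/Ku70- and Rev3-deficient lines. Cells were exposed to compounds for 40 h at 37 C/5% CO2, and ATP-based luminescence (CellTiter-Glo) measured viability.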

[3] = qHTS assay for identifying genotoxic compounds that show differential cytotoxicity against isogenic chicken DT40 cell lines with known DNA damage response pathways - Rev3 mutant cell line (AID 743014); note: nearly all actives have a fitted effect of over 55% in size
[4] = qHTS assay for identifying genotoxic compounds that show differential cytotoxicity against isogenic chicken DT40 cell lines with known DNA damage response pathways - Rad54/Ku70 mutant cell line (AID 743015); note: nearly all actives have a fitted effect of over 60% in size
[5] = qHTS assay to identify small molecule antagonists of the androgen receptor (AR) signaling pathway - cell viability counter screen (AID 743033; note: nearly all actives have a fitted effect of over 45% in size)
[6] = molecular target: Androgen receptor (Homo sapiens) (UniProt P10275); assay: qHTS assay to identify small molecule agonists of the androgen receptor (AR) signaling pathway (AID 743036; active = well fitted activation curve with a large enough effect in the signal ratio in the repeat runs, with a control signal flat, not every such curve was filed as active; the % refers to the signal ratio)
Method in brief: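 In this Tox21 qHTS, 2,000 HEK293 AR-bla cells per well were incubated with compounds for 16 h at 37C and 5% CO2. Fluorescence intensity was recorded 2 h after adding LiveBLAzer B/G FRET substrate at room temperature.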

[7] = molecular target: Androgen receptor (Homo sapiens) (UniProt P10275); assay: qHTS assay to identify small molecule agonists of the androgen receptor (AR) signaling pathway using the MDA cell line (AID 743040; note: nearly all actives have a fitted effect of over 20% in size)
Method in brief: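 Cell-based luciferase reporter: MDA-kb2, MMTV promoter (AR + GR response elements). 16 h compound exposure at 37C; ONE-Glo, 30 min RT, luminescence.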

[8] = qHTS assay to identify small molecule antagonists of the androgen receptor (AR) signaling pathway using the MDA cell line - cell viability counter screen (AID 743041; note: nearly all actives have a fitted effect of over 45% in size)
Method in brief: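 In this qHTS counter assay, fluorescence intensity after CellTiter-Fluor addition indicated viability of MDA-kb2 AR-luc cells given compounds and R1881 for 16 h at 37C.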

[9] = qHTS assay to identify small molecule antagonists of the thyroid receptor (TR) signaling pathway - cell viability counter screen (AID 743064); note: nearly all actives have a fitted effect of over 50% in size
Method in brief: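 Counter screen for cytotoxicity: compound plus T3 (1 nM final) on GH3.TRE-Luc cells, 23.5 h at 37 °C, then fluorescence viability readout with CellTiter-Fluor.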

[10] = qHTS assay to identify small molecule antagonists of the thyroid receptor (TR) signaling pathway (AID 743065); note: series mostly up to about 70 µM; nearly all actives have a fitted effect of over 55% in size
Method in brief: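 GH3.TRE-Luc rat pituitary cells carrying two TR response elements driving luciferase were plated for 4 h, given compound plus 1 nM T3 (final), and incubated 23.5 h at 37 C. ONE-Glo luminescence measured reporter inhibition; CellTiter-Fluor fluorescence tracked cytotoxicity.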

[11] = tested on: thyroid hormone receptor (rat, GH3 cells); assay: qHTS assay to identify small molecule agonists of the thyroid receptor (TR) signaling pathway (AID 743066; calls by dose curve)
[12] = qHTS assay to identify small molecule antagonists of the estrogen receptor alpha (ER-alpha) signaling pathway - cell viability counter screen (AID 743074; calls by dose curve;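 note: HEK293 cells carrying ER-alpha-UAS-bla reporter stimulated with 17beta-estradiol; nearly all actives have a fitted effect of over 45% in size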)
[13] = qHTS assay to identify small molecule antagonists of the estrogen receptor alpha (ER-alpha) signaling pathway using the BG1 cell line - cell viability counter screen (AID 743081);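 note: compound given together with 17beta-estradiol as the ER stimulus; series mostly up to about 70 µM; nearly all actives have a fitted effect of over 45% in size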
[14] = molecular target: Aromatase (Homo sapiens) (UniProt P11511); assay: qHTS assay to identify aromatase inhibitors (AID 743083); note: series mostly up to about 70 µM; nearly all actives have a fitted effect of over 55% in size
[15] = molecular target: Androgen receptor (Homo sapiens) (UniProt P10275); assay: qHTS assay to identify small molecule antagonists of the androgen receptor (AR) signaling pathway (AID 743035; active = well fitted inhibition curve with a large enough effect in the signal ratio in the repeat runs, not every such curve was filed as active; the % refers to the signal ratio)
Method in brief: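 Steps: seed AR-UAS-bla GripTite HEK293 cells, incubate 4 h at 37C; pin in test compound, then add agonist R1881; incubate 16 h at 37C; add LiveBLAzer B/G FRET substrate, 2 h at room temperature; read fluorescence.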

[16] = molecular target: Androgen receptor (Homo sapiens) (UniProt P10275); assay: qHTS assay to identify small molecule antagonists of the androgen receptor (AR) signaling pathway using the MDA cell line (AID 743042; note: nearly all actives have a fitted effect of over 55% in size)
Method in brief: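 MDA-kb2 cells (human breast carcinoma, stably carrying an MMTV-luciferase reporter responsive to AR and GR) were plated at 3,000 cells/well and preincubated 5 hr at 37C, then given compound plus R1881 agonist for 16 h. ONE-Glo luminescence was read.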

[17] = molecular target: Estrogen receptor (Homo sapiens) (UniProt P03372); assay: qHTS assay to identify small molecule antagonists of the estrogen receptor alpha (ER-alpha) signaling pathway (AID 743069; active = well fitted curve in the direction sought with a large enough effect in the signal ratio in the repeat runs, not every such curve was filed as active; the % refers to the signal ratio)
Method in brief: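 A 17beta-estradiol challenge was applied right after compound transfer to ER-alpha-UAS-bla HEK293 cells previously kept in charcoal-stripped serum. Plates stood 18 hr at 37C and 5% CO2; fluorescence was read following 2 hr FRET substrate loading at room temperature.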

[18] = molecular target: Estrogen receptor (Homo sapiens) (UniProt P03372); assay: qHTS assay to identify small molecule agonists of the estrogen receptor alpha (ER-alpha) signaling pathway (AID 743075; calls by dose curve;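 note: HEK293 GripTite cells with ER-alpha and UAS-driven beta-lactamase reporter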)
[19] = molecular target: Estrogen receptor (Homo sapiens) (UniProt P03372); assay: qHTS assay to identify small molecule agonists of the estrogen receptor alpha (ER-alpha) signaling pathway using the BG1 cell line (AID 743079); note: nearly all actives have a fitted effect of over 20% in size; note: potency is the fitted concentration of half-maximal effect
[20] = qHTS assay to identify small molecule antagonists of the estrogen receptor alpha (ER-alpha) signaling pathway using the BG1 cell line (AID 743080; calls by dose curve;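 note: BG1 cells stimulated with 17beta-estradiol alongside compound; series mostly up to about 70 µM; nearly all actives have a fitted effect of over 25% in size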)
Method in brief: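 Quantitative HTS on the Tox21 10K library: BG1 cells with endogenous ER-alpha and ERE-luciferase reporter, 17beta-estradiol stimulation, 21.5 h compound exposure, luminescence endpoint with parallel fluorescence cytotoxicity counter-read.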

Androgen receptor (Homo sapiens), sequence (P10275 whole entry, looked up): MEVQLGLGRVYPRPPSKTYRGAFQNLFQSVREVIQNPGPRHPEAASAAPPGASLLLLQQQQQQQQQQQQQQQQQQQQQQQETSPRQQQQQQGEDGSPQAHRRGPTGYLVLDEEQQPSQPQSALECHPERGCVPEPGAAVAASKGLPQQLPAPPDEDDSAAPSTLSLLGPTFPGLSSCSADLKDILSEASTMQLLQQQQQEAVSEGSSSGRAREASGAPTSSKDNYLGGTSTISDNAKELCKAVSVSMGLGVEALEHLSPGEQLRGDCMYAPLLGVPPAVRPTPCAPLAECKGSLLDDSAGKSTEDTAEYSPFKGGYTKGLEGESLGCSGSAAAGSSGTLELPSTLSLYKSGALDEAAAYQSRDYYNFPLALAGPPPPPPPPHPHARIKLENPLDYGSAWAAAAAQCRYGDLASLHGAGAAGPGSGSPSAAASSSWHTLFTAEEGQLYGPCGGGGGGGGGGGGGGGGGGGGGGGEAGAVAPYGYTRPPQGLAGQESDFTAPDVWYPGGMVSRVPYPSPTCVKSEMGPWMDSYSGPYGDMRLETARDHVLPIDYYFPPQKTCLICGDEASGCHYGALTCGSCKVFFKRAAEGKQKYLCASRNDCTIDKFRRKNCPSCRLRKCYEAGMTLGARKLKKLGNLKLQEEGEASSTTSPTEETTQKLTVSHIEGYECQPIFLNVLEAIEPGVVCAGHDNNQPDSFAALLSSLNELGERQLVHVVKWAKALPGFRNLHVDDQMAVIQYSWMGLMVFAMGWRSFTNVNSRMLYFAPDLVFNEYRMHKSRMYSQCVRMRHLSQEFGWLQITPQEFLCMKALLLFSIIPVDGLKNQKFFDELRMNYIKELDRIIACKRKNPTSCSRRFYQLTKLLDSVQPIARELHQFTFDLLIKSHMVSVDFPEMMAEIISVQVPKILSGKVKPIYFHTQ
Estrogen receptor (Homo sapiens), sequence (P03372 whole entry, looked up): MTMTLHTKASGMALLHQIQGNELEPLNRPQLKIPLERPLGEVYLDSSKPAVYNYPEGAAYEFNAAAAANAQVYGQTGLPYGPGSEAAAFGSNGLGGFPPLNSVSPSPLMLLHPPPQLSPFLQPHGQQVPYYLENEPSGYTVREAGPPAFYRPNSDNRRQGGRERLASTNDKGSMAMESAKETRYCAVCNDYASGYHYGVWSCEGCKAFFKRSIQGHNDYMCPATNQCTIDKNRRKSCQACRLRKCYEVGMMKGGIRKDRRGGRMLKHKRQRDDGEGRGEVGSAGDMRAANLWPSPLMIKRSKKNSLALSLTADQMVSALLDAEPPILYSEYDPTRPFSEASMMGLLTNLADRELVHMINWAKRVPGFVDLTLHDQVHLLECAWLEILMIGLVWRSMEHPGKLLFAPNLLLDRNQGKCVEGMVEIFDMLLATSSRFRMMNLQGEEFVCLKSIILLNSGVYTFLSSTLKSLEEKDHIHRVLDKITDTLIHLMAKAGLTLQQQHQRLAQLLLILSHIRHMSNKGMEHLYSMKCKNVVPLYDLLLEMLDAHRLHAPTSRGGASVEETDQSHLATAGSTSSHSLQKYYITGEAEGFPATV
Aromatase (Homo sapiens), sequence (P11511 whole entry, looked up): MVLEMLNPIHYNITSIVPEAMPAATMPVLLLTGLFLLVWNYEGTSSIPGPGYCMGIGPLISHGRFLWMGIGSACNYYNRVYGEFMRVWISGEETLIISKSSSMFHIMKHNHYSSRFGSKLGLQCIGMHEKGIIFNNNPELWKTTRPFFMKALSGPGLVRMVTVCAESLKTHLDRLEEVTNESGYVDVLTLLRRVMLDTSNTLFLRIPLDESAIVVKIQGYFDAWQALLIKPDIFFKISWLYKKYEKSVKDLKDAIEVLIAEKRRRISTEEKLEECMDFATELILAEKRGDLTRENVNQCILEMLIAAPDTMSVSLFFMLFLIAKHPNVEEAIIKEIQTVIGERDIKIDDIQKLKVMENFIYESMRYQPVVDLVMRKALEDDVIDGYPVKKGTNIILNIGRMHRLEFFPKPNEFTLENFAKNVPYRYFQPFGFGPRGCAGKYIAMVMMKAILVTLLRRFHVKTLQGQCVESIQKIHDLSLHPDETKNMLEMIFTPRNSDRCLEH

Compound | outcome [1] | Potency [2] | Potency [3] | Potency [4] | Potency [5] | outcome [6] | outcome [7] | Potency [8] | Potency [9] | Potency [10] | outcome [11] | outcome [12] | outcome [13] | Potency [14] | Potency [15] | Potency [16] | outcome [17] | outcome [18] | Potency [19] | Potency [20]
CC/C=C\CC1=C(C)CCC1=O | inactive | inactive | inactive | inactive | inactive | inactive | inactive | inactive | inactive | inactive | inactive | inactive | inactive | inactive |  |  |  |  |  | 
CC(C)NCC(O)COc1cccc2[nH]ccc12 (stereo unspecified) | inactive | inactive | inactive | inactive | inactive | inactive | inactive | inactive | inactive | inactive | inactive | inactive | inactive | inactive | inactive | inactive |  |  |  | 
CC(C)(C)NC(N)=O | inactive | inactive | inactive | inactive | inactive |  | inactive | inactive | inactive | inactive | inactive | inactive | inactive | inactive | inactive | inactive | inactive | inactive | inactive | inactive
CCCCCCCCCC(C)=O | inactive | inactive | inactive | inactive | inactive | inactive | inactive | inactive | inactive | inactive | inactive | inactive | inactive | inactive | inactive | inactive | inactive | inactive | inactive | inactive
O=C(NCCc1c[nH]c2ccccc12)c1cccnc1 | inactive | inactive | inactive | inactive | inactive | inactive | inactive | inactive | inactive | inactive | inactive | inactive | inactive |  |  | inactive | inactive | inactive | inactive | inactive
CC(C)c1ccc2cc(C(C)C)ccc2c1 | inactive | inactive | inactive | inactive | inactive | inactive | inactive | inactive | inactive | inactive | inactive | inactive | inactive | inactive | inactive | inactive | inactive | inactive | inactive | 
CN(C)c1ccc(C=O)cc1 | inactive | inactive | inactive | inactive | inactive |  |  | inactive | inactive | inactive | inactive | inactive | inactive | inactive |  |  | inactive | inactive | 54.5 µM (active) | inactive
Oc1cn2c(n1)Nc1ccc(Cl)c(Cl)c1C2 | inactive | inactive | inactive | inactive | inactive | inactive | inactive | inactive | inactive | inactive | inactive | inactive | inactive | inactive | inactive | inactive | inactive | inactive | inactive | inactive
C=CCCCCCCCCCCCC | inactive | inactive | inactive | inactive | inactive |  | inactive | inactive | inactive | inactive | inactive |  | inactive | inactive | inactive | inactive |  |  |  | 
CN1C(C)(C)CCCC1(C)C | inactive | inactive | inactive | inactive | inactive |  |  | inactive | inactive | inactive | inactive | inactive | inactive | inactive |  |  | inactive | inactive | inactive | inactive
COc1cc(NS(=O)(=O)c2ccc(N)cc2)nc(OC)n1 | inactive | inactive | inactive | inactive | inactive | inactive | inactive | inactive | inactive | inactive | inactive | inactive | inactive | inactive | inactive | inactive | inactive | inactive | inactive | 
CC(C)N(c1ccccc1)C(C)C | inactive | inactive | inactive | inactive | inactive |  |  | inactive | inactive | inactive | inactive | inactive | inactive | inactive |  |  | inactive | inactive | inactive | inactive
O=C(CS(=O)Cc1ccco1)NC/C=C\COc1cc(CN2CCCCC2)ccn1 (stereo unspecified) | inactive | inactive | inactive | inactive | inactive |  |  | inactive | inactive | inactive | inactive | inactive | inactive | inactive |  |  | inactive | inactive | inactive | inactive
OCCC(F)(F)C(F)(F)C(F)(F)C(F)(F)C(F)(F)C(F)(F)C(F)(F)C(F)(F)F | inactive | inactive | inactive | inactive | inactive | inactive | inactive | inactive | inactive | inactive | inactive | inactive | inactive | inactive |  | inactive |  | inactive | inactive | inactive
CCN(C)C(=O)Oc1cccc([C@H](C)N(C)C)c1 | inactive | inactive | inactive | inactive | inactive | inactive | inactive | inactive | inactive | inactive | inactive | inactive | inactive | inactive | inactive | inactive | inactive | inactive | inactive | inactive

Reference: PubChem BioAssay (Tox21)
